Most compounds without a hit are left out; they make up all but 18% or so of the library.
VP16 counter – inhibits Gal4-VP16 luciferase reporter, ROR gamma counter-screen; Drosophila S2 Gal4-VP16 UAS-luciferase, luminescence, 20 h; Potency, µM (series often up to 53.6 µM), inactives show at the highest dose activity, negative = inhibition, hits mostly inhibitors; 3.5% of 310,000 active; AID 2546;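 further: Gal4-VP16 expression switched on by copper sulfate through the metallothionein promoter; potency means the concentration at half of the fitted maximal effect; nearly all actives have a fitted effect of over 50% in size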
RORg inh – inhibitors of mouse ROR gamma transcriptional activity. 5.4% of 310,000 active. Potency, µM (top dose mostly 53.6 µM), inactives show top-dose activity change, negative = inhibition, actives largely listed as inhibitors. P51450. Drosophila S2 Gal4-RORgamma UAS-luciferase reporter, 20 h; further: potency means the concentration at half of the fitted maximal effect; nearly all actives have a fitted effect of over 60% in size
Target sequence (P51450 whole entry, looked up, the tested form may be a part): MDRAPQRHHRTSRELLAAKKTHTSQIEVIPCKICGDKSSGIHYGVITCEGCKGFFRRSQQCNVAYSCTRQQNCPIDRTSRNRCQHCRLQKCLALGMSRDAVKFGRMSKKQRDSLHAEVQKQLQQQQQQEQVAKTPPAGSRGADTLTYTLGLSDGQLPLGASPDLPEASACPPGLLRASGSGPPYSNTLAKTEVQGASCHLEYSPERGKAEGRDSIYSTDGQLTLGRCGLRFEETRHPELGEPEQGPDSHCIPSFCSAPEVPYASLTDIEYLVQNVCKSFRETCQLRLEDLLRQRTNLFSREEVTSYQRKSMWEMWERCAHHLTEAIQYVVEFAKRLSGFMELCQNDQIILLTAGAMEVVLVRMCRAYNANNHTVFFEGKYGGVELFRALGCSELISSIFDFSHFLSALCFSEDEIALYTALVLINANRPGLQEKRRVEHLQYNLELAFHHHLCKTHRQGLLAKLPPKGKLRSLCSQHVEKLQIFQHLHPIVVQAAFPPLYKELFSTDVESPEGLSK
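Drosophila Schneider cells stably carrying a metallothionein-driven Gal4 DBD–ROR gamma fusion and a UAS-Photinus luciferase reporter were exposed to compound for 1 hr, then induced with copper sulfate (700 uM final) for 20 hr at ambient temperature before luminescence reading.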
DT40 TDP1 no CPT – qHTS for Inhibitors of human tyrosyl-DNA phosphodiesterase 1 (TDP1): qHTS in cells in absence of CPT. 15% of 420,000 active. Potency, µM (highest dose often 46.2 µM), for inactives: at the top dose activity change, negative = growth inhibition, hits mostly inhibitors. DT40 Tdp1-/- hTDP1 cells, no CPT, ATP luminescence, 48 h. AID 686978, 2013; further: potency means the concentration at half of the fitted maximal effect; nearly all actives have a fitted effect of over 55% in size
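Chicken DT40 Tdp1-/- cells stably complemented with human TDP1 were seeded at 400 cells/well with DMSO in place of 20 nM camptothecin. After compound pinning, cells grew at least 48 hr at 37 °C; viability read by CellTiter-Glo luminescence.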
IL-1B inflam inh – inflammasome signaling inhibition, IL-1 beta readout; THP-1 LPS/ATP IL-1B secretion, AlphaLISA, 16 h; active compounds read low; activity change, % at 57.5 µM; 4.7% of 360,000 active; AID 743279; in the data active means activity change below about -50%; inconclusive means mostly about -30% to -49%
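THP-1 cells pretreated 1 hr with compounds (up to 57.5 uM final), then stimulated with LPS (250 ng/mL final) plus ATP (1.25 mM final); secreted IL-1B measured by AlphaLISA after 16 hr, decreased signal indicating inhibition.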
LDHA inh – LDHA (human) enzyme inhibition | P00338 | purified LDHA, NADH/diaphorase-resazurin fluorescence; active compounds read low | activity change, % (values are at about 110 or 230 µM) | 0.15% of 480,000 active; in the data active means activity change below about -30%; inconclusive means mostly about -25% to -30%;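 further: plate controls were DMSO wells for no effect and wells without enzyme for full effect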
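Enzyme activity of human lactate dehydrogenase 5 (2 nM; 0.06 mM NADH, 0.2 mM pyruvate, 5 min, RT) is measured via a resazurin/diaphorase fluorescence readout of residual NADH.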
DT40 TDP1 CPT – growth inhibition of DT40 Tdp1-/-;hTDP1 cells with camptothecin (screen for TDP1 inhibitors) | chicken DT40 Tdp1-/-;hTDP1 cells + 20 nM CPT, ATP luminescence, 48 h | Potency, µM (highest dose often 46.2 µM), without a hit: at the highest dose activity change, negative = growth inhibition, most hits filed as inhibitors | 12% of 420,000 active; further: potency means the concentration at half of the fitted maximal effect; nearly all actives have a fitted effect of over 55% in size
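Chicken DT40 Tdp1-/- cells stably complemented with human TDP1 were seeded at 400 cells/well in medium containing 20 nM camptothecin, exposed to pin-transferred compounds, and grown at 37 °C for at least 48 hr. Viability was read as ATP luminescence.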
Starred values were filed as active, the others as inactive. Unless noted, the call rests on the fitted dose curve; in most records, active means well fitted curve in the direction sought with a large enough effect; inconclusive means small, poorly fitted or top-dose-only effect, or another doubt; inactive means no such curve, though single readings can be large; an effect the other way counts as inactive or inconclusive. Unless noted, on the % scale 0 is the no-effect control and ±100 the full control effect.

Results for Nc1c(C(=O)NCc2ccco2)c2nc3ccccc3nc2n1CCc1ccccc1F ?
VP16 counter: 16%; RORg inh: -24%; DT40 TDP1 no CPT: inconclusive; IL-1B inflam inh: -58*; LDHA inh: -1; DT40 TDP1 CPT: 16µM*

How did Cc1ccc(S(=O)(=O)c2cn(C)c3cc(N4CCCC4)c(F)cc3c2=O)c(C)c1 do in these assays?
DT40 TDP1 no CPT: 23µM*; LDHA inh: -5; DT40 TDP1 CPT: inconclusive

What do the screens show for `CC1Cc2ccccc2N1S(=O)(=O)c1cccc(Br)c1` (stereo unspecified)?
LDHA inh: -8

Results for O=[N+]([O-])c1cccc(C2C3CCC/C(=C\c4ccco4)C3=NN2c2ccccc2)c1 (stereo unspecified) ?
LDHA inh: 7

What do the screens show for `Cc1ccc(C(=O)CC(=O)c2cc(Cl)ccc2O)cc1`?
VP16 counter: 10µM*; RORg inh: inconclusive; DT40 TDP1 no CPT: 4.6µM*; IL-1B inflam inh: 43; LDHA inh: 4; DT40 TDP1 CPT: 6.5µM*

Results for Cc1csc(NC(=O)C2CCN(S(=O)(=O)c3cccs3)CC2)n1 ?
VP16 counter: -6%; RORg inh: inconclusive; DT40 TDP1 no CPT: -4%; IL-1B inflam inh: -20; LDHA inh: -2; DT40 TDP1 CPT: inconclusive

Results for CCN(CC)S(=O)(=O)c1ccc(N2CCOCC2)c(NC(=O)Cc2ccc(Cl)cc2)c1 ?
VP16 counter: -8%; RORg inh: inconclusive; DT40 TDP1 no CPT: inconclusive; IL-1B inflam inh: 20; LDHA inh: 4; DT40 TDP1 CPT: inconclusive

Results for CCOC(=O)NC(NC(=S)Nc1ccccc1[N+](=O)[O-])C(Cl)(Cl)Cl (stereo unspecified) ?
VP16 counter: -12%; RORg inh: 16%; DT40 TDP1 no CPT: inconclusive; IL-1B inflam inh: -10; LDHA inh: -7; DT40 TDP1 CPT: inconclusive

How did CCCn1c(N)c(N(CCOC)C(=O)c2ccc(OC(F)(F)F)cc2)c(=O)[nH]c1=O do in these assays?
LDHA inh: 11

What do the screens show for `COc1ccc(CC(=O)NCc2ccc(-n3cccc3)cc2)cc1OC`?
VP16 counter: 5%; RORg inh: inconclusive; DT40 TDP1 no CPT: 2.3µM*; IL-1B inflam inh: 21; LDHA inh: -4; DT40 TDP1 CPT: 2.3µM*

Results for O=C(N/N=C/c1ccccc1C(=O)O)c1ccccc1Br ?
VP16 counter: 9%; RORg inh: 17%; DT40 TDP1 no CPT: -3%; IL-1B inflam inh: 12; LDHA inh: -4; DT40 TDP1 CPT: 19%

How did O=C(Nc1ccc2[nH]c(=O)[nH]c2c1)c1nn(-c2ccccc2)c2c1CCCCC2 do in these assays?
LDHA inh: 1

How did O=C1CCC(OCc2ccccc2)CCN1CC[C@@H](Sc1ccccc1)c1ccccc1 (stereo partly specified) do in these assays?
DT40 TDP1 no CPT: inconclusive; IL-1B inflam inh: 11; LDHA inh: 7; DT40 TDP1 CPT: inconclusive

How did O=C(Nc1cccc(Br)c1)Oc1cccc2cccnc12 do in these assays?
DT40 TDP1 no CPT: 3.3µM*; IL-1B inflam inh: -23; LDHA inh: -25; DT40 TDP1 CPT: 5.2µM*

Results for COc1ccc(CCNC(=O)c2c[nH]c3ccccc3c2=O)cc1OC ?
VP16 counter: -14%; RORg inh: 11%; DT40 TDP1 no CPT: inconclusive; IL-1B inflam inh: -8; LDHA inh: -2; DT40 TDP1 CPT: inconclusive

How did CC1Cc2ccccc2N1S(=O)(=O)c1cnc(Cl)c(Br)c1 (stereo unspecified) do in these assays?
VP16 counter: -7%; RORg inh: -1%; DT40 TDP1 no CPT: inconclusive; IL-1B inflam inh: -70*; LDHA inh: -3; DT40 TDP1 CPT: inconclusive

What do the screens show for `Cc1cccc(NC(=O)C(=O)NCc2ccc3c(c2)OCO3)c1C`?
VP16 counter: -18%; RORg inh: -23%; DT40 TDP1 no CPT: -7%; IL-1B inflam inh: -2; LDHA inh: -7; DT40 TDP1 CPT: -1%

What do the screens show for `CCCN1Cc2cccc(C(=O)Nc3ccccc3Br)c2C1=O`?
LDHA inh: 8

Results for COC(=O)C1=C(C)N(Cc2ccccc2)C(=O)N[C@H]1CCc1ccccc1 ?
DT40 TDP1 no CPT: 5%; IL-1B inflam inh: 0; LDHA inh: 0; DT40 TDP1 CPT: 7%

How did C=C(C)c1cccc(C(C)(C)NC(=O)N2CCCC2)c1 do in these assays?
VP16 counter: -8%; RORg inh: inconclusive; DT40 TDP1 no CPT: -27%; IL-1B inflam inh: 1; LDHA inh: 0; DT40 TDP1 CPT: -7%

Results for CCc1nc2c(OCc3cc(Cl)cc(Cl)c3)cccn2c1N(C=O)Cc1ccc(OC)cc1 ?
DT40 TDP1 no CPT: inconclusive; IL-1B inflam inh: -79*; LDHA inh: 1; DT40 TDP1 CPT: 23µM*

What do the screens show for `O=C(NCC(c1cccnc1)N1CCc2ccccc21)c1ccc(F)c(F)c1` (stereo unspecified)?
DT40 TDP1 no CPT: 9.2µM*; LDHA inh: 3; DT40 TDP1 CPT: 13µM*

Results for O=C(CCc1nc2sc3c(c2c(=O)[nH]1)CCCC3)Nc1ccccc1Cl ?
DT40 TDP1 no CPT: inconclusive; IL-1B inflam inh: 53; LDHA inh: -6; DT40 TDP1 CPT: inconclusive

How did CCOc1ccc(/C=N/NC(=O)c2cc3c(OC)cc(OC)c(OC)c3[nH]2)cc1 do in these assays?
VP16 counter: -6%; RORg inh: -34%; DT40 TDP1 no CPT: inconclusive; IL-1B inflam inh: -27; LDHA inh: 4; DT40 TDP1 CPT: inconclusive

How did CCC[C@@H](CN1CCC[C@H]1CN1C(N)=NC[C@@H]1Cc1ccccc1)N1C[C@@H](Cc2ccccc2)N(CCc2ccc(Cl)c(Cl)c2)C1=N do in these assays?
DT40 TDP1 no CPT: inconclusive; IL-1B inflam inh: -53*; LDHA inh: -1; DT40 TDP1 CPT: inconclusive

How did O=C(CSc1nc(C2CC2)nc2ccccc12)N1CCCCC1 do in these assays?
VP16 counter: 4%; RORg inh: 32%; DT40 TDP1 no CPT: inconclusive; IL-1B inflam inh: -95*; LDHA inh: -11; DT40 TDP1 CPT: inconclusive

How did COCCCn1[nH]c2c3c(ccc2c1=O)C(=O)c1ccccc1C3=O do in these assays?
VP16 counter: inconclusive; RORg inh: 16µM*; DT40 TDP1 no CPT: 16µM*; IL-1B inflam inh: -18; LDHA inh: 24; DT40 TDP1 CPT: 16µM*

Results for CC1=C(C(=O)N2CCCCC2)C(c2cccc(Cl)c2)n2c(nc3ccccc32)N1 (stereo unspecified) ?
DT40 TDP1 no CPT: inconclusive; LDHA inh: -13; DT40 TDP1 CPT: 16µM*

Results for Cc1cc2ccccc2n1CC(=O)N1CCN(C=O)CC1 ?
LDHA inh: -6
